NALP3 yeast inh: blocks the NALP3 inflammasome reconstituted in yeast; inhibition, % at 10 µM; actives 0.39% (n = 330,000); AID 2825; Yeast reconstituted NLRP3/ASC/caspase-1, beta-gal luminescence, 24 h;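 active = inhibition of 50% or more; inactive = inhibition below 50%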;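 also: plate controls were induced DMSO wells for no effect and uninduced yeast grown without galactose for full effect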
PfHsp90 yeast 2: growth inhibition of yeast expressing Plasmodium Hsp90 | S. cerevisiae expressing PfHsp90, BacTiter-Glo ATP, 48 h; yeast lacking PDR1 and PDR3 efflux regulators | actives 0.32% (n = 310,000) | inhibition, % at 9.4 µM | AID 504621;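 active = every replicate shows inhibition above about 80%, whatever the replicate mean, limit read from the data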;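 also: 0% = DMSO neutral controls and 100% = 20 µM radicicol positive controls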
SKKanGAS inh: SKKanGAS growth inhibition; S. pyogenes SKKanGAS, kanamycin growth, BacTiter-Glo, 6 h; inhibition, % at 7.5 µM; actives 1.3% (n = 300,000); AID 1662;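 active = mean replicate score, as percent of positive control median, at least 50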;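 also: strain carries kanamycin resistance gene driven by streptokinase promoter and grows in 40 µg/ml kanamycin; loss of luminescence reflects streptokinase promoter inhibition or plain growth inhibition; 0% = median of DMSO wells and 100% = positive control at its reference dose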
TIM10 inh: growth inhibitors of TIM10 yeast strain; S. cerevisiae TIM10 strain growth, BacTiter-Glo luminescence, 24 h; inhibition, % at 10 µM; actives 1.4% (n = 330,000); AID 463195;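 active = inhibition of 40% or more at the single tested concentration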;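 also: wild-type TIM10 isogenic control strain grown at permissive 25 °C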
tim10-1 inh: tim10-1 yeast growth inhibition. actives 2.2% (n = 330,000). AID 463190. S. cerevisiae tim10-1 ts strain growth, BacTiter-Glo, 24 h. inhibition, % at 20 µM;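 active = inhibition of at least 40%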;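 also: mutant grown at 25 °C; 0% = DMSO wells with yeast and 100% = wells holding no yeast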
tim23-1 inh: inhibits growth of tim23-1 mutant yeast. S. cerevisiae tim23-1 growth, BacTiter-Glo luminescence, 24 h. inhibition, % at 20 µM. actives 1.3% (n = 330,000);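 active = growth inhibition of the mutant yeast at or above 50%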;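 also: temperature-sensitive mutant grown at 25 °C; plate controls were DMSO-treated mutant yeast for no effect and medium wells lacking yeast for full effect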
tim10-1 confirm: confirmation of tim10-1 mutant yeast growth inhibitors. S. cerevisiae tim10-1 ts strain growth, BacTiter-Glo, 24 h. inhibition, % at 20 µM. shares compounds with tim10-1 inh. AID 463213. actives 56% (n = 7,400);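 active = inhibition of yeast growth at or above a set limit in either of two repeat tests at 20 µM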;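 also: tim10-1 mutant grown at permissive 25 °C to find synthetic lethal compounds; 0% = DMSO yeast wells and 100% = medium wells without yeast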
tim10 confirm: TIM10 yeast growth inhibition, confirmed | actives 63% (n = 4,600) | S. cerevisiae tim10 strain growth, BacTiter-Glo luminescence, 24 h | inhibition, % at 10 µM | shares compounds with TIM10 inh;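 active = inhibition of yeast growth at or above a set limit in either of two replicates at 10 µM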;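 also: this counterscreen used the strain with wild-type TIM10; 0% = yeast with DMSO and 100% = medium wells lacking yeast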
An asterisk follows results filed as active; · = no result given. This is a sample that favours compounds with a hit; in the whole collection about 4.6% have one here.

SMILES	NALP3 yeast inh	PfHsp90 yeast 2	SKKanGAS inh	TIM10 inh	tim10-1 inh	tim23-1 inh	tim10-1 confirm	tim10 confirm
c1ccc(Nc2cccc(Nc3ccccc3)n2)cc1	28.1	-6.2	39.6	60.0*	63.9*	38.7	57.2*	-9.9
COC(=O)c1c(NC(=O)Cc2ccccc2)sc2c1CC(C)(C)NC2(C)C	12.9	-8.2	4.9	7.4	10.7	5.5	·	·
C=CC[C@]12CC=CC(=O)[C@@]1(O)O[C@H](c1ccc(OC)c(OC)c1)[C@H]2C	21.0	·	0.4	41.8*	50.2*	47.1	37.9*	42.7*
Cc1nnsc1C(=O)Nc1ccc(S(=O)(=O)N2CCC(C)CC2)cc1	-10.3	-11.6	-4.2	3.9	16.0	19.4	·	·
O=C(c1ccco1)N1CCN(C(=O)c2cc3sccc3n2Cc2ccccc2)CC1	-0.9	2.4	-3.8	43.2*	41.8*	47.0	42.8*	33.7*
O=c1c2ccccc2sn1-c1ccccc1	29.6	87.9*	100.3*	57.9*	85.6*	31.6	51.2*	97.2*
C=CCn1c(=O)c2ccccc2n2c(SCc3c(C(=O)OCC)oc4ccccc34)nnc12	4.2	24.9	-3.6	41.9*	40.8*	35.1	38.2*	17.2
CCCNC(=O)c1ccc(CN2CCOCC2)cc1	-10.2	10.6	1.0	8.1	7.5	5.8	·	·
COc1ccc2c(c1)c1nnc(SC)nc1n2C	40.5	·	8.3	81.5*	63.1*	43.4	65.6*	81.1*
S=C1NC[C@H](Cc2ccccc2)N1CCCCC1CCCCC1	28.0	4.8	15.8	-2.5	3.8	19.0	·	·
CC1CCC(NC(=O)Nc2cccs2)CC1 (configuration not stated)	5.2	3.0	7.7	59.6*	54.1*	36.8	73.2*	46.4*
CCc1ccc(NCc2cc3c(C)nn(-c4ccccc4)c3[nH]c2=O)cc1	13.3	33.1	6.7	10.2	12.7	13.8	·	·
Nc1c(C(=O)NCc2ccccc2)c2nc3ccccc3nc2n1CCCN1CCOCC1	12.1	9.1	7.7	19.7	26.7	-0.2	·	·
O=[N+]([O-])c1cccc(NC(=S)NCCc2ccccc2)c1	3.3	14.7	-14.7	46.3*	47.5*	32.3	29.8*	17.2
Cc1nc2c3cc(F)ccc3n(Cc3ccccc3)c2s1	-47.8	26.4	8.6	47.7*	44.9*	33.0	35.7*	36.6*
COC(=O)[C@H]1C[C@H](C(=O)O)[C@@H](C)C1(C)C	0.8	15.2	·	-4.8	18.4	12.4	·	·
Cc1nc(NC(=O)/C=C/c2ccccc2)n[nH]1	17.1	19.2	0.1	60.9*	59.5*	43.9	59.2*	53.0*
Cc1ccc(-c2cc(C(=O)N3CCN(c4ncccn4)CC3)c3ccccc3n2)cc1	4.6	-29.4	10.3	44.5*	45.4*	30.1	22.3	11.2
Cc1nn(CCC(N)=S)c2nc(-c3cccs3)cc(C(F)(F)F)c12	22.1	-7.5	-20.5	54.5*	44.0*	31.6	40.8*	41.2*
N/C(=N\OC(=O)CCCOc1ccccc1)c1ccccc1	14.1	-2.2	-0.5	51.0*	44.1*	40.8	37.1*	34.5*
Cc1ccc(N=Cc2c(O)n(C)c(=O)n(C)c2=O)nc1	8.2	41.7	1.1	43.1*	40.4*	24.7	17.0	33.5*
CCc1ccc(C(=O)CN(C#N)c2nc(C)cc(C)n2)cc1	8.8	8.5	14.4	48.3*	41.9*	35.0	15.1	-35.5
COc1ccc2oc(CS(=O)c3ccccc3)c(C(=O)O)c2c1 (configuration not stated)	21.7	7.1	-4.1	0.2	2.0	-1.8	·	·
O=C(CSc1ccc2nnc(-c3cccc(F)c3)n2n1)N1CCCc2ccccc21	-9.8	15.5	-2.2	9.0	31.4	10.2	·	·
CC[C@@H]1CC=C[C@H]2[C@H]1C(=O)N(Cc1ccccc1)[C@H]2c1ccc2ccccc2c1	3.2	·	47.1	45.0*	41.3*	42.9	26.4	37.7*
SMILES	NALP3 yeast inh	PfHsp90 yeast 2	SKKanGAS inh	TIM10 inh	tim10-1 inh	tim23-1 inh	tim10-1 confirm	tim10 confirm
COc1cc(-c2[nH]nc3c2C(c2ccco2)C(C#N)=C(N)O3)cc(OC)c1OC (configuration not stated)	4.1	3.8	-3.1	17.2	20.1	10.7	·	·
CON(C)S(=O)(=O)c1cccc(C(=O)Oc2ccc(N(C)S(=O)(=O)c3ccccc3)cc2)c1	8.1	-0.3	3.0	7.6	12.3	23.9	·	·
COC(=O)/C=C1\OC(c2ccccc2)=CC1=O	-9.1	·	-3.7	40.4*	41.6*	39.5	28.7	32.0*
COC(=O)c1cc(OC)c(OC)cc1NC(=S)N1CCN(C/C=C/c2ccccc2)CC1	9.8	18.7	1.0	19.8	21.0	26.5	·	·
CCc1noc(C)c1C(=O)NCCc1ccc(Cl)cc1	28.3	-10.4	-3.4	2.0	-4.8	-12.1	·	·
COc1c(O)cc2c(c1O)C(=O)CC(c1ccccc1)O2 (configuration not stated)	19.5	·	-2.4	8.8	28.2	43.8	·	·
COc1ccc(C(=O)NC(C)CCCC(C)(C)O)cc1OC1CCN(C(C)=O)CC1 (configuration not stated)	7.1	-29.8	-0.4	-3.5	-18.6	-11.0	·	·
COc1cccc(-c2noc(C3CCCN(C(=O)Cc4ccccc4)C3)n2)c1 (configuration not stated)	-66.2	4.6	-17.3	40.8*	40.0*	38.9	35.5*	24.0
Cc1ccc(-c2nn(-c3ccccc3)c3[nH]c(=O)c(CNCc4ccccc4)cc23)cc1	25.1	11.2	32.9	43.3*	52.5*	47.3	46.8*	42.1*
O=C(NCCCN1CCCC1=O)c1cccc(S(=O)(=O)N2CCCCC2)c1	-2.4	13.2	·	-0.6	-3.3	-15.5	·	·
COc1ccc(C(=O)n2nnc3ccccc32)cc1Br	8.2	-4.6	-5.6	40.2*	52.0*	39.9	21.5	0.2
Cc1ccccc1-c1cc(-c2ccccc2O)n[nH]1	6.7	-7.2	54.5*	64.8*	45.5*	44.2	13.7	6.2
CCOc1ccccc1CNC(=O)c1ccc2nc(N3CCOCC3)sc2c1	18.2	-22.8	-2.2	-11.2	18.4	19.2	·	·
COc1cccc(CNC23CC4CC(CC(C4)C2)C3)c1OCc1ccccc1	12.5	4.8	-0.4	6.8	17.2	9.1	·	·
CC(C)CCNc1nc2c(c(=O)n(Cc3cccc(F)c3)c(=O)n2C)n1C	1.7	-100.0	-0.1	45.7*	46.9*	34.3	26.4	34.0*
O=C(CCC1CCCN(C(=O)c2ccoc2)C1)NCc1ccccc1F (configuration not stated)	-2.4	-16.1	-2.0	-7.3	7.3	-1.9	·	·
CCc1ccc2c(c1)C1(NN=C(c3cccc4ccccc34)S1)C(=O)N2 (configuration not stated)	28.4	-96.9	78.7*	55.4*	53.8*	49.6	46.9*	58.5*

Compound activity: PubChem, several laboratories
